Experimental data taken from PubChem BioAssay (Tox21).
Records with an inconclusive call do not appear. Entries that show only a call come without a potency. A structure can be active in one record and inactive in another. Calls of active or inactive are those of the source. Calls follow the shape of the full dose curve.

Experiment: Nuclear factor erythroid 2-related factor 2/antioxidant responsive element (Nrf2/ARE) small molecule agonists: luciferase reporter gene qHTS assay in human keratinocytes (AID 1919969); also: nearly all actives have a fitted effect of over 35% in size
Potency is read from the fitted curve at half-maximal effect.

Structure (SMILES) | Potency
Nc1ccccc1C(=O)O | inactive
C#CCOC(=O)/C=C(C)/C=C/CC(C)CCCC(C)C (configuration not stated) | inactive
COCCC#N | inactive
O=NN1CCCCCCC1 | inactive
NN=C(N)N | inactive
Fc1cc(Br)ccc1CBr | inactive
Clc1ccc(C(Cl)(Cl)Cl)c(Cl)c1 | inactive
Cc1coc2c1CCC(C)C2 (configuration not stated) | inactive
Nc1cccc(Cl)c1 | inactive
CCc1cnc(C2=NC(C)(C(C)C)C(=O)N2)c(C(=O)O)c1 (configuration not stated) | inactive
C#C[C@]1(O)CC[C@H]2[C@@H]3CCC4=CC(=O)CC[C@]4(C)[C@H]3CC[C@@]21C | inactive
COc1cc(OC)nc(Sc2cccc(Cl)c2C(=O)O)n1 | inactive
O=S(=O)(Cl)Cl | inactive
CCCCCCCCCCCCn1cc[n+](C)c1 | inactive
COC(=O)c1ccc(CBr)cc1 | 6.19 µM (active)
CCCCCCCCCCOC(=O)c1ccccc1C(=O)OCCCCCCCCCC | inactive
O=P(O)(O)CCCl | inactive
OCC1CO1 (configuration not stated) | inactive
CSc1nnc(C(C)(C)C)c(=O)n1N | inactive

Structure (SMILES) | Potency
OC(c1ccc(Cl)cc1)(c1cncnc1)c1ccccc1Cl (configuration not stated) | 24.8 µM (active) and inactive
O=C(Cl)OCCOCCOC(=O)Cl | inactive
CCCCCCCCCCn1cc[n+](C)c1 | inactive
CC(C)OC(=O)Cc1ccccc1 | inactive
O=C(O)CC(O)(CC(=O)O)C(=O)O | inactive
CCCC[n+]1cccc(C)c1 | inactive
CCCCCCCCn1cc[n+](C)c1 | inactive
O=C(O)Cc1ccccc1 | inactive
CCC(=O)OC1(c2ccccc2)CCN(C)CC1 | inactive
OCC(Br)CBr (configuration not stated) | inactive
Oc1cc(Cl)c(Cl)cc1Cl | inactive
COC(=O)[C@@H](N)CCCN/C(N)=N/[N+](=O)[O-] | inactive
CC(C)(Cl)Cl | inactive
CCOC(=O)Nc1cccc(OC(=O)Nc2ccccc2)c1 | inactive
O=C(O)C(Cl)(Cl)Cl | inactive
CCN | inactive
N#Cc1cccnc1 | inactive
Oc1ccccc1-c1ccccc1 | 62.6 µM (active) and inactive
